Pf growth 48h = P. falciparum growth inhibition at 48 hours (one generation). P. falciparum luciferase growth in erythrocytes, 48 h. Potency, µM (doses to about 28.7 µM), actives largely listed as inhibitors. 5.9% of 310,000 active
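Luminescence readout; reporter = integrated firefly luciferase in P. falciparum. RBC culture at 2% hematocrit, 0.1% parasitemia final, 37 C/5% CO2; decreased signal taken as growth inhibition.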
Shiga inhibitor = inhibitors of Shiga toxin in Vero cells; Vero cells, Shiga toxin protein synthesis inhibition reporter; AID 2315; inhibition, % at 38.7 µM; 9.2% of 290,000 active; in the data active = inhibition mostly above about 28%, no sharp cut-off; inactive = mostly below about 43%
HCV inhibitor = HCV inhibition. 3.4% of 340,000 active. Potency, µM (doses to about 41.8 µM), usual class: inhibitors. Huh7.5.1 HCVcc-Cre infection, luciferase reporter, 44 h
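Infectious HCVcc-Cre (~0.5 moi) was added to cells just after compound, with cells seeded 4 h earlier at 1,000 per well. Luciferase activity after 44 h culture reported infection; substrate was incubated 15 min at room temperature before reading.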
Pf growth 96h = P. falciparum growth inhibition at 96 hours; AID 504834; P. falciparum luciferase reporter growth, 96 h; 6.9% of 320,000 active; Potency, µM (top dose mostly 28.7 µM), most hits filed as inhibitors
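Luminescence readout: decreased luciferase signal marks inhibited growth of reporter-expressing P. falciparum in infected red cells (2% hematocrit, 0.05% parasitemia final), exposed to compound two generations (96 h, 37 C, 5% CO2).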
HCMV inh = blocks human cytomegalovirus replication; HFF cells, HCMV-luciferase reporter, 72 h; active compounds read low; activity change, negative = inhibition, % at 57.5 µM; 4.5% of 410,000 active; AID 1259415; in the data active = activity change below about -60%; inconclusive = no clear call, values can overlap the other calls; inactive = above about -39%
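After 16 h attachment at 37C, HFF cells received test compound and HCMV-luciferase (1 PFU/cell); reporter luminescence read 72 h later, data normalized against buffer-only and known inhibitor Salinomycin.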
Cycloheximide cs = affects cycloheximide protein synthesis inhibition readout, counter-screen. max response, %. cell reporter, cycloheximide protein synthesis inhibition counterscreen. 12% of 300,000 active. AID 2314; in the data active = max response mostly above about 13%, no sharp cut-off; inactive = mostly below about 14%; note: read at 38.3 µM for the half of the compounds with a filed dose
Of the large screens only hits and unclear results are named; the others gave an inactive call. Only some compounds are listed: those with a hit (about 21% of all), similar ones and a draw of the others. Unless noted, calls come from the whole dose curve; as a rule, active = well fitted inhibition curve with a large enough effect; inconclusive = small, poorly fitted or top-dose-only effect, or another doubt; inactive = no such curve, though single readings can be large or run the other way.

CC(OC(=O)c1ccc(CN2CCCC2=O)cc1)C(=O)Nc1ccc(Cl)cc1 (centres undefined)	HCV inhibitor inconclusive (no result: Shiga inhibitor, Cycloheximide cs)
Cc1cc(NC(=O)Nc2ccc(C)c(C)c2)no1	Shiga inhibitor 97, HCMV inh inconclusive, Cycloheximide cs 43
Cc1ccc(Cn2c(O)c(N=NC(=S)Nc3ccccc3F)c3ccccc32)cc1	Pf growth 48h inconclusive, HCV inhibitor inconclusive
COc1ccccc1NC(=O)CCc1nnc2ccc(N3CCCCC3)nn12	Pf growth 96h 4.15µM
COc1cc(OC)cc(-c2nc3nc(C)c(CCC(=O)Nc4ccc(C)cc4C)c(C)n3n2)c1	none (no result: Pf growth 48h, Shiga inhibitor, HCV inhibitor, Pf growth 96h, Cycloheximide cs)
CCNc1nc(NCC)n2c(SCC(=O)Nc3ccc(Br)cc3F)nnc2n1	Pf growth 48h 12µM, HCV inhibitor inconclusive, Pf growth 96h inconclusive (no result: Shiga inhibitor, Cycloheximide cs)
O=C(Nc1cccc(-c2cccc(Cl)c2)c1)C1CCN(Cc2ccccn2)CC1	Pf growth 48h inconclusive, HCV inhibitor 10µM, HCMV inh -74
O=C(O)c1ccc(NC(=O)c2ccccc2NC(=O)c2ccccc2Cl)cc1	none
CCC1COC(c2cccn2Cc2ccccc2Cl)=N1 (centres undefined)	Pf growth 96h 12µM
Cc1cccc(Cn2c(COc3ccccc3)nc3ccccc32)c1	none (no result: Pf growth 48h, Shiga inhibitor, HCV inhibitor, Pf growth 96h, Cycloheximide cs)
NC(=O)c1cc(C(=O)Cc2ccc(Cl)cc2)c[nH]1	Shiga inhibitor 40, Cycloheximide cs 23
Cc1ccnc(NC(=O)COc2ccccc2[N+](=O)[O-])c1	Shiga inhibitor 140, Cycloheximide cs 40 (no result: HCV inhibitor)
CN(C(=S)NC(=O)Cc1ccccc1)c1ccccc1	HCMV inh -67
COc1ccc(C(=O)n2cnc3ccccc32)cc1	Pf growth 96h inconclusive
NC1=NC(=O)C(Cc2cc(Cl)ccc2Cl)S1 (centres undefined)	Pf growth 96h inconclusive
Fc1ccc(NC(=S)NC2CCN(Cc3ccccc3)CC2)cc1	HCV inhibitor inconclusive
CCC1(c2ccc(Cl)cc2)NC(=S)N(c2ccc(C)cc2)N1 (centres undefined)	Shiga inhibitor 90.5, Cycloheximide cs 68.0
Cc1c(Cl)cccc1NC(=S)NC(=O)c1cncc(Br)c1	HCMV inh -65.4 (no result: Pf growth 48h, Shiga inhibitor, Pf growth 96h, Cycloheximide cs)
CCCCCn1c(=O)[nH]c2cc(C(=O)NCCN3CCCCC3C)ccc2c1=O (centres undefined)	Pf growth 48h 12µM, HCV inhibitor inconclusive, Pf growth 96h inconclusive (no result: HCMV inh)
CCOc1ccc2nc3c(cc2c1)CN(CCOC)C(=NCCOC)S3	Pf growth 48h inconclusive, Pf growth 96h inconclusive, HCMV inh -61
Cn1c(=O)oc2cc(S(=O)(=O)N3CCc4ccccc43)ccc21	Pf growth 48h inconclusive, HCMV inh inconclusive
Cc1cc(NC(=O)c2cccc(Oc3ccccc3)c2)n[nH]1	Shiga inhibitor 91, HCMV inh -71, Cycloheximide cs 29
O=C1OC2(c3ccccc31)c1cc(I)c(O)c(I)c1Oc1c2cc(I)c(O)c1I	Pf growth 48h 13.1µM, Pf growth 96h 8.28µM (no result: HCMV inh)
CCOC(=O)N1CCN(Cc2nc3cc([N+](=O)[O-])ccc3n2C)CC1	none
CC(C)(C)OC(=O)NCCCC[C@H](NC(=O)c1nc[nH]c1C(=O)N[C@@H](CCCCNC(=O)OC(C)(C)C)C(=O)OC(C)(C)C)C(=O)OC(C)(C)C	Pf growth 48h 2.08µM, HCV inhibitor inconclusive, Pf growth 96h 1.65µM, HCMV inh inconclusive
CCCCn1nnnc1C(C1CC1)N1C(=O)C(=O)c2ccccc21 (centres undefined)	none (no result: Pf growth 48h, Shiga inhibitor, HCV inhibitor, Pf growth 96h, Cycloheximide cs)
COCCN=C1Sc2nc3cc(C)c(C)cc3cc2CN1Cc1cccs1	Pf growth 48h 10µM, Pf growth 96h inconclusive
Cc1c(NC(=O)COC(=O)c2cc(-c3ccc(-c4ccccc4)cc3)nc3ccccc23)c(=O)n(-c2ccccc2)n1C	Shiga inhibitor 83.6, HCMV inh -97.2, Cycloheximide cs 56.8
COc1ccc(NC(=S)NC(=O)Cc2ccccc2)cc1	Cycloheximide cs 25 (no result: Shiga inhibitor)
COc1ccc(/C=N/NC(=O)c2ccncc2)cc1CN1CCN(c2ccc(F)cc2)CC1	Pf growth 96h 3.7µM
CCc1ccc(CNC(=O)CCC(=O)n2ncc3cc(C)ccc32)cc1	none
O=C(COCc1cc(-c2ccc3c(c2)OCO3)on1)Nc1cccnc1Cl	Pf growth 96h inconclusive, Cycloheximide cs 25
CCOc1ccc(NC(=O)Cn2ccn(-c3ccc(F)c(F)c3)c(=O)c2=O)cc1	none (no result: Pf growth 48h, Shiga inhibitor, HCV inhibitor, Pf growth 96h, Cycloheximide cs)
COC(=O)C(Cc1ccccc1)NC(=O)c1cc(S(=O)(=O)N(C)C)ccc1Cl (centres undefined)	none
CC(=O)N1CCN(Cc2nc3cc([N+](=O)[O-])ccc3n2C)CC1	none
Nc1nc(CSc2ccccn2)nc(Nc2ccccc2)n1	Shiga inhibitor 70, Cycloheximide cs 33 (no result: Pf growth 96h)
CC1=C(C(=O)Nc2ccccc2)C(c2ccc(C(=O)O)cc2)n2nc(SCC(=O)c3ccc(C)cc3)nc2N1 (centres undefined)	none (no result: Pf growth 48h, Shiga inhibitor, HCV inhibitor, Pf growth 96h, Cycloheximide cs)
CCCCNS(=O)(=O)c1ccc2nc(SCC(=O)Nc3ccccc3Cl)[nH]c2c1	HCV inhibitor 13µM, Pf growth 96h inconclusive, HCMV inh -82
Cc1c(C(=O)NCc2ccc(F)cc2)c(-c2ccccc2)nn1-c1ccccc1	Pf growth 96h 5.9µM (no result: Pf growth 48h)
CCCN(CCC)C(=O)CC(c1ccccc1)c1ccc(C)cc1O (centres undefined)	Pf growth 96h inconclusive, HCMV inh -70 (no result: Pf growth 48h, HCV inhibitor)
COc1ccc(C(C(=O)NC2CCCCC2)N(Cc2cccs2)C(=O)Cc2c[nH]c3ccccc23)cc1OC (centres undefined)	Pf growth 48h 9.28µM, HCV inhibitor inconclusive, Pf growth 96h inconclusive
Cc1ccc(NC(=O)N2CCC(C(=O)NCc3ccccc3)CC2)cc1	Pf growth 48h inconclusive, HCV inhibitor inconclusive
COc1ccccc1NS(=O)(=O)c1cc(C(=O)N2CCCC2)ccc1F	Pf growth 48h 3.29µM, Pf growth 96h inconclusive (no result: Shiga inhibitor, Cycloheximide cs)

High-throughput results: PubChem, National Center for Advancing Translational Sciences (NCATS)
